PubChem BioAssay
Calls of active or inactive are those of the source. Rule as the data show it, unless noted: active = inhibition above about 80%; inactive = the rest.

Key:
[1] = growth inhibition, single agent or in combination, cell-based, chromothripsis tumors, cisplatin or BGB combos (AID 1671449); conditions: LFS_MB_P medulloblastoma cells;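 also: cells exposed for 96 hours; 0% = vehicle DMSO and 100% = killing by high DMSO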
[2] = growth inhibition, single agent and combos, cell-based, chromothripsis tumors, cisplatin or BGB combos (AID 1671450); conditions: HDN33 neuroblastoma cells, stronger effect = higher value;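 also: cells exposed to compound for four days; 0% = vehicle DMSO and 100% = cell killing by high DMSO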
[3] = growth inhibition, single agents and combos, ICB984, cell-based, cisplatin or BGB combos, synergistic combos for chromothripsis tumors (AID 1671451; call rule not given here;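 also: cells exposed for 96 hours before readout; 0% = vehicle DMSO and 100% = killing by high DMSO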); conditions: ICB984 medulloblastoma cells, drug combinations, stronger effect = higher value
[4] = growth inhibition, single agents and combos, LFS_MB_1R, cell-based, cisplatin or BGB combos, synergistic combos for chromothripsis tumors (AID 1671452); conditions: LFS_MB_1R medulloblastoma cells, stronger effect = higher value;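 also: cells exposed for 96 hours before readout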
[5] = growth inhibition, single agents and combos, HTB85, cell-based, BGB or cisplatin IC20 combos, synergistic combos for chromothripsis tumors (AID 1671453); conditions: HTB85 osteosarcoma cells, drug combinations, stronger effect = higher value;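 also: cells exposed for 96 hours before readout; 0% = vehicle DMSO and 100% = high DMSO killing control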
[6] = growth inhibition, single agents and combos, CRL2098, cell-based, BGB or cisplatin IC20 combos, synergistic combos for chromothripsis tumors (AID 1671454); conditions: CRL2098 osteosarcoma cells, drug combinations, stronger effect = higher value;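 also: cells exposed for 96 h before readout; 0% = vehicle DMSO and 100% = killing by high DMSO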
[7] = growth inhibition, single agents and combos, HD-MB03, cell-based, BGB or cisplatin IC20 combos, synergistic combos for chromothripsis tumors (AID 1671455; in the data active = inhibition above about 83%;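 also: 0% = vehicle DMSO and 100% = high DMSO as cytotoxic control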); conditions: HD-MB03 medulloblastoma cells, stronger effect = higher value
[8] = growth inhibition, single agents and combos, UWB1.289, cell-based, BGB or cisplatin combos, synergistic combos for chromothripsis tumors (AID 1671456); conditions: UWB1.289 ovarian carcinoma cells, stronger effect = higher value;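 also: cells exposed to compound for four days; 0% = vehicle DMSO and 100% = killing by high DMSO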
[9] = growth inhibition, single agents and combos, LFS_MB_2R, cell-based, cisplatin combos, synergistic combos for chromothripsis tumors (AID 1671457); conditions: LFS_MB_2R medulloblastoma cells, stronger effect = higher value;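 also: cells exposed to compound for four days before readout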
[10] = growth inhibition, MDA-MB-436, cell-based, BGB or cisplatin combos, synergistic combos for chromothripsis tumors (AID 1671458; call rule not given here;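 also: cells exposed for 96 hours; 0% = vehicle DMSO and 100% = killing by high DMSO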); conditions: MDA-MB-436 breast carcinoma growth inhibition, drug combinations, stronger effect = higher value
[11] = UWB1.289_BRCA1 ovarian cancer growth, cell-based, BGB or cisplatin combinations (AID 1671459); conditions: UWB1.289 BRCA1 ovarian carcinoma, drug combinations, stronger effect = higher value
[12] = drug combination toxicity in non-malignant astrocytes – cell-based, BGB or cisplatin IC20 combos, cytotoxicity control for chromothriptic childhood tumor combination screen (AID 1671460); conditions: Human astrocytes, viability inhibition, drug combinations, at 0.5 µM, stronger effect = higher value;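 also: cells exposed to compounds for 96 hours before viability readout; 0% = vehicle and 100% = killing control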
[13] = BT084 cell growth, single and combined drugs, ICGC_MB145, cisplatin and BGB IC40 combos (AID 1671461); conditions: BT084 medulloblastoma cells, drug combinations, stronger effect = higher value;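 also: cells exposed to drugs for 96 hours; 0% = vehicle DMSO and 100% = high DMSO full killing control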
[14] = RCMB18 cell growth, single agent and combined, cisplatin and BGB IC40 combos (AID 1671462); conditions: RCMB18 medulloblastoma cells, stronger effect = higher value;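 also: cells exposed to compound for four days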
[15] = CRL1545 cell growth, single agent and combined, cisplatin and BGB IC20 combos (AID 1671464); conditions: CRL1545 osteosarcoma cells, stronger effect = higher value;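 also: cells exposed to compound for 96 hours before readout; 0% = vehicle DMSO and 100% = high DMSO killing control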
[16] = at 0.5 µM, stronger effect = higher value
[17] = measured here: combination with BGB IC20, at 0.005 µM
[18] = measured here: combination with BGB IC40, at 0.005 µM
[19] = measured here: combination with BGB IC40, at 0.05 µM
[20] = measured here: combination with cisplatin, at 0.5 µM, stronger effect = higher value
[21] = measured here: combination with cisplatin, at 5 µM, stronger effect = higher value
[22] = measured here: with BGB IC20 combination, at 0.5 µM
[23] = measured here: with cisplatin IC20 combination, at 0.5 µM
[24] = measured here: 5 uM single agent, at 5 µM
[25] = measured here: combination with cisplatin, at 0.5 µM
[26] = measured here: combination with cisplatin, at 5 µM
[27] = measured here: with BGB IC20, at 0.5 µM
[28] = measured here: with BGB IC20, at 5 µM
[29] = measured here: with cisplatin IC20, at 0.5 µM
[30] = measured here: with cisplatin IC20, at 5 µM
[31] = measured here: combination with BGB at IC20, at 0.5 µM
[32] = measured here: combination with cisplatin at IC20, at 0.5 µM
[33] = measured here: combo with BGB at IC20, at 0.5 µM
[34] = measured here: combo with cisplatin at IC20, at 0.5 µM
[35] = measured here: inhibition with BGB combination, at 0.05 µM
[36] = measured here: inhibition with cisplatin combination, at 0.05 µM
[37] = measured here: BGB combination, at 0.5 µM
[38] = measured here: BGB combination, at 5 µM
[39] = measured here: cisplatin combination, at 0.5 µM
[40] = measured here: cisplatin combination, at 5 µM
[41] = BGB combination, concentration series, at 5 µM
[42] = cisplatin combination, concentration series, at 5 µM
[43] = measured here: combo with BGB IC20
[44] = measured here: combo with cisplatin IC20
[45] = cisplatin combination, at 0.5 µM
[46] = measured here: BGB IC40 combination 0.05 uM, at 0.05 µM
[47] = measured here: BGB IC40 combination, at 0.05 µM

CN(C)C(=S)NN=C(c1ccccn1)c1ccccn1
inhibition [1, 16]: 9.49% (inactive)
inhibition [1, 17]: 65.9%
inhibition [1, 18]: 60.3%
inhibition [1, 19]: 73.6%
inhibition [1, 20]: 14.7%
inhibition [1, 21]: 65.2%
inhibition ([2]; BGB combo, at 5 µM): 93.5%
inhibition ([2]; at 0.5 µM): 96.3% (active)
inhibition ([2]; cisplatin combo, at 5 µM): 96.8%
inhibition [2, 22]: 96.5%
inhibition [2, 23]: 96.3%
inhibition ([2]; single agent, at 5 µM): 95.4%
inhibition ([3]; BGB IC20 combo, at 0.005 µM): 49.9%
inhibition ([3]; BGB IC40 combo, at 0.005 µM): 48.2%
inhibition ([3]; BGB IC40 combo, at 0.05 µM): 88.6%
inhibition ([3]; at 0.5 µM): -3.29% (inactive)
inhibition ([3]; cisplatin combo, at 0.05 µM): 88.1%
inhibition ([3]; cisplatin combo, at 0.5 µM): -11.8%
inhibition ([3]; cisplatin combo, at 5 µM): 27.2%
inhibition [3, 24]: 32%
inhibition ([4]; at 0.5 µM): 82.5% (active)
inhibition [4, 19]: 62.2%
inhibition [4, 25]: 96.8%
inhibition [4, 26]: 91.5%
inhibition ([5]; at 0.5 µM): 89.9% (active)
inhibition [5, 27]: 85.2%
inhibition [5, 28]: 92.5%
inhibition [5, 29]: 91%
inhibition [5, 30]: 88.7%
inhibition ([5]; single agent, at 5 µM): 90.5%
inhibition ([6]; at 0.5 µM): 98% (active)
inhibition [6, 31]: 97.8%
inhibition [6, 32]: 98.6%
inhibition ([7]; at 0.5 µM): 86.8% (active)
inhibition [7, 33]: 70.3%
inhibition [7, 34]: 93.8%
inhibition ([8]; at 0.5 µM): 88% (active)
inhibition [8, 35]: 90.6%
inhibition [8, 36]: 92.1%
inhibition ([9]; at 0.5 µM): 61.3% (inactive)
inhibition [9, 25]: 70.1%
inhibition [9, 26]: 64.5%
inhibition ([10]; at 0.5 µM): 81.2% (active)
inhibition [10, 37]: 73.4%
inhibition [10, 38]: 86%
inhibition [10, 39]: 85.1%
inhibition [10, 40]: 93.7%
inhibition [11, 41]: 121%
inhibition ([11]; at 0.5 µM): 87% (active)
inhibition [11, 42]: 127%
inhibition [12]: 77.8% (inactive)
inhibition [12, 43]: 77.7%
inhibition [12, 44]: 72.8%
inhibition ([13]; at 0.5 µM): 72.7% (inactive)
inhibition [13, 45]: 77.7%
inhibition ([13]; cisplatin combination, at 5 µM): 74%
inhibition [13, 46]: 80.3%
inhibition ([13]; single agent, at 5 µM): 83.9%
inhibition ([14]; at 0.5 µM): 82.2% (active)
inhibition ([14]; cisplatin combo, at 5 µM): 90.5%
inhibition [14, 47]: 80.1%
inhibition [14, 25]: 86%
inhibition ([14]; single agent, at 5 µM): 94.3%
inhibition ([15]; at 0.5 µM): 96.9% (active)
inhibition [15, 22]: 97.1%
inhibition [15, 23]: 96.8%
inhibition ([15]; single agent, at 0.05 µM): 88.4%
inhibition ([15]; single agent, at 5 µM): 89.2%

O=c1[nH]c(=S)[nH]c2nc(-c3ccccc3)c(-c3ccccc3)nc12
inhibition [1, 16]: -4.47% (inactive)
inhibition [1, 17]: -16.2%
inhibition [1, 18]: -17.7%
inhibition [1, 19]: -55%
inhibition [1, 20]: -17.6%
inhibition [1, 21]: -30.5%
inhibition ([2]; BGB combo, at 5 µM): -12.8%
inhibition ([2]; at 0.5 µM): -3.23% (inactive)
inhibition ([2]; cisplatin combo, at 5 µM): -3.41%
inhibition [2, 22]: -5.44%
inhibition [2, 23]: 12.5%
inhibition ([2]; single agent, at 5 µM): 8.28%
inhibition ([3]; BGB IC20 combo, at 0.005 µM): -5.97%
inhibition ([3]; BGB IC40 combo, at 0.005 µM): -18.7%
inhibition ([3]; BGB IC40 combo, at 0.05 µM): -15.7%
inhibition ([3]; at 0.5 µM): -20.3% (inactive)
inhibition ([3]; cisplatin combo, at 0.05 µM): -19.8%
inhibition ([3]; cisplatin combo, at 0.5 µM): -15.9%
inhibition ([3]; cisplatin combo, at 5 µM): -36.6%
inhibition [3, 24]: 8.29%
inhibition ([4]; at 0.5 µM): -12.5% (inactive)
inhibition [4, 19]: -14.1%
inhibition [4, 25]: -36.2%
inhibition [4, 26]: -28.2%
inhibition ([5]; at 0.5 µM): -2.11% (inactive)
inhibition [5, 27]: -2.07%
inhibition [5, 28]: -2.27%
inhibition [5, 29]: -3.18%
inhibition [5, 30]: -32%
inhibition ([5]; single agent, at 5 µM): 0.689%
inhibition ([6]; at 0.5 µM): -39.5% (inactive)
inhibition [6, 31]: -21.3%
inhibition [6, 32]: -56.3%
inhibition ([7]; at 0.5 µM): 1.96% (inactive)
inhibition [7, 33]: -7.2%
inhibition [7, 34]: 15.9%
inhibition ([8]; at 0.5 µM): 8.37% (inactive)
inhibition [8, 35]: 69.6%
inhibition [8, 36]: 18.6%
inhibition ([9]; at 0.5 µM): -9.62% (inactive)
inhibition [9, 25]: -6.67%
inhibition [9, 26]: 4.64%
inhibition ([10]; at 0.5 µM): -2.86% (inactive)
inhibition [10, 37]: -6.6%
inhibition [10, 38]: -11.7%
inhibition [10, 39]: 0.551%
inhibition [10, 40]: -30.7%
inhibition [11, 41]: 8.97%
inhibition ([11]; at 0.5 µM): 3.94% (inactive)
inhibition [11, 42]: -14.9%
inhibition [12]: 4.94% (inactive)
inhibition [12, 43]: 4.6%
inhibition [12, 44]: -1.31%
inhibition ([13]; at 0.5 µM): -2.6% (inactive)
inhibition [13, 45]: -10.5%
inhibition ([13]; cisplatin combination, at 5 µM): 0.186%
inhibition [13, 46]: -24.1%
inhibition ([13]; single agent, at 5 µM): 0.55%
inhibition ([14]; at 0.5 µM): -2.13% (inactive)
inhibition ([14]; cisplatin combo, at 5 µM): -6.02%
inhibition [14, 47]: -12.2%
inhibition [14, 25]: 41.9%
inhibition ([14]; single agent, at 5 µM): -34.1%
inhibition ([15]; at 0.5 µM): -17.1% (inactive)
inhibition [15, 22]: -18.6%
inhibition [15, 23]: -18.2%
inhibition ([15]; single agent, at 0.05 µM): -5.63%
inhibition ([15]; single agent, at 5 µM): -50.2%
